High-throughput results as filed in PubChem BioAssay.
aDG glyco act – activators of alpha-DG glycosylation, primary screen, uHTS, Pro5-aDG cells, AlphaScreen | alpha-DG glycosylation AlphaScreen (IIH6); 0% Pro5, 100% B10-LARGE cell signal | activation, % at 10 µM | 360,000 tested, 0.22% active;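 active means activation of at least 8% versus controls, or a plate z-score of at least 8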;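 further: Pro5 are CHO cells carrying HIG-tagged alpha-DG that lacks glycosylation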
ADAM10 inh – human ADAM10 inhibitors, primary screen, biochemical, QFRET, HTS; Disintegrin and metalloproteinase domain-containing protein 10 (Homo sapiens), O14672; recombinant ADAM10, EDANS/DABCYL FRET peptide cleavage, 3 h; inhibition, % at 7 µM; 370,000 tested, 0.62% active; AID 720582, 2013;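 active means inhibition above a per-campaign cutoff equal to the mean of compounds falling between control-based bounds plus 3 SD, cut at about 20% in these data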;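 further: 0% = DMSO wells while the 100% control is not disclosed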
ADAM17 inh – ADAM17 inhibitors, primary screen, biochemical, QFRET. 370,000 tested, 0.83% active. recombinant ADAM17, EDANS/DABCYL FRET peptide cleavage. inhibition, % at 6.95 µM;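 active means inhibition above the mean of compounds lying between control limits plus 3 SD, set per campaign, cut at about 8.5% in these data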;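 further: 0% = DMSO-only wells as the low control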
Target sequence (P78536 215-824 limits assumed): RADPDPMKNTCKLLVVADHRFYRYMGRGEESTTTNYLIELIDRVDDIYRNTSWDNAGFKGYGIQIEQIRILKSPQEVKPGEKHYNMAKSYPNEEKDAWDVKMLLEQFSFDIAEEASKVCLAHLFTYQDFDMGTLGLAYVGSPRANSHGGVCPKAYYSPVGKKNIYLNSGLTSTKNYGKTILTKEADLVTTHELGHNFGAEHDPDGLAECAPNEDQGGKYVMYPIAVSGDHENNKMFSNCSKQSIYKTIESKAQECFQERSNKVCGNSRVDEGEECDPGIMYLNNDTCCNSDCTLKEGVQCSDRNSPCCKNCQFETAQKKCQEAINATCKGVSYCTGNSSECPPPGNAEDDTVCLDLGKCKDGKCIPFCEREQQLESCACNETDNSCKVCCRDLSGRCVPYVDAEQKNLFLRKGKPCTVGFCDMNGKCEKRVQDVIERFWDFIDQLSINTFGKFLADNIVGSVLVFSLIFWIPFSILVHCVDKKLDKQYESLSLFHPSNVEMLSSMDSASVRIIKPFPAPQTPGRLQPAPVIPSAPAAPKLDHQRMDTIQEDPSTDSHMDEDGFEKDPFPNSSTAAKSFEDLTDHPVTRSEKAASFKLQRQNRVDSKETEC
GRIN3A LBD mod – binders of NR3A ligand-binding domain, primary screen, biophysical, differential scanning fluorimetry, uHTS; Glutamate receptor ionotropic, NMDA 3A (GRIN3A) ligand-binding domain; NR3A LBD differential scanning fluorimetry, Tm shift; 0% = protein alone, 100% = glycine-bound protein; Tm shift relative to glycine control, % at 25 µM; 340,000 tested, 2.5% active;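 active means melting temperature shift of at least 10% of the positive control shift, at one fixed dose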
FAS TE block – FAS thioesterase domain inhibitors, primary screen, biochemical, fluorescence intensity, uHTS. Fatty acid synthase (Homo sapiens), P49327. recombinant FAS-TE, OMFH fluorogenic substrate, fluorescence endpoint. inhibition, % at 15 µM. 360,000 tested, 0.67% active;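 active means compounds whose normalised, plate-corrected inhibition of enzyme fluorescence in the single-dose primary screen is 50% or more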;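 further: 0% = DMSO with enzyme and 100% = substrate without enzyme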
FAS-TE inh conf – FAS thioesterase domain inhibitors, confirmation, biochemical, fluorescence intensity, single concentration | 2,300 tested, 45% active | inhibition, % at 15 µM | AID 624325, 2012 | shares compounds with FAS TE block | recombinant FAS-TE, OMFH fluorogenic substrate;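 active means compounds inhibiting the enzyme by at least 50% at 15 µM in any one of the replicates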;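 further: 0% = enzyme with DMSO only and 100% = wells lacking enzyme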
Numbers without * were called inactive; i = inactive; x = not tested or not shown. Only some compounds are listed: those with a hit (about 4% of all), similar ones and a draw of the others.

SMILES | aDG glyco act | ADAM10 inh | ADAM17 inh | GRIN3A LBD mod | FAS TE block | FAS-TE inh conf
COc1ccccc1OCCCC(=O)Nc1nccs1 | 0 | 1 | -1 | -1 | -2 | x
COC(=O)c1c(C)[nH]c(C(=O)C(C)OC(=O)c2ccco2)c1C (configuration not stated) | 1 | -3 | -2 | -2 | -2 | x
Cc1[nH]c2ccc(C(=O)N3CCN(c4cccc(Cl)c4)CC3)cc2c1C | 1 | 20 | 6 | -2 | 17 | x
COC(=O)N1C(=O)[C@](CC(C)C)(c2ccccc2)N1C(=O)OC | 0 | -8 | -1 | -1 | 85* | 88*
O=C(CSc1nc(N2CCOCC2)nc(N2CCOCC2)n1)Nc1ccc([N+](=O)[O-])cc1 | 0 | -7 | -2 | 0 | 6 | x
O=C(COc1ccccc1)N1CCN(c2ccc([N+](=O)[O-])c(N3CCCCC3)c2)CC1 | 0 | 13 | 7 | -2 | 33 | x
CC(C)CCOc1ccccc1C(N)=O | 0 | -3 | -1 | -2 | -4 | x
COc1ccc(-c2nn(-c3ccccc3)cc2/C=C/C(=O)O)cc1[N+](=O)[O-] | 0 | -8 | -6 | 0 | 53* | 62*
N/C(=N\OC(=O)CCCc1ccccc1)c1cccc([N+](=O)[O-])c1 | 0 | 9 | 1 | 2 | 50* | 63*
CN(CCc1ccccc1)C(=O)c1ccc(NC(=O)Cc2cccc(NC(=O)C3CCN(S(=O)(=O)c4cccc([N+](=O)[O-])c4)CC3)c2)cc1 | 0 | 6 | 0 | 10* | 55* | 9
CCOC1=C2CN(S(=O)(=O)c3ccc(C)cc3)[C@@H](c3cccs3)C[C@H]2[C@H]2C(=O)N(c3ccccc3)C(=O)[C@H]2C1 | 0 | -4 | -2 | x | 78* | 22
Cc1ccc2c(C)nc(/N=C(\N)NC(=O)N3c4ccccc4Sc4ccccc43)nc2c1 | 0 | -13 | -5 | 0 | 64* | 4
CCC(CC)NC(=O)CO/N=C/c1ccccc1OC(F)F | 0 | 4 | 0 | -1 | -6 | x
COc1ccccc1NC(=O)COc1ccccc1C(=O)c1cnn(-c2ccccc2)c1 | 0 | 8 | 6 | -5 | 36 | x
COc1cc(CCc2ccccc2)c(C(=O)O)c(O)c1C/C=C(/C)CCC=C(C)C | 0 | 16 | 2 | 10* | 87* | 59*
Cc1onc(-c2ccccc2)c1C(=O)Nc1sc2c(c1C#N)CCC2 | 0 | -3 | -1 | 2 | 12 | x
CCOc1ccc(C2CC(=O)N(Nc3ccc([N+](=O)[O-])cc3[N+](=O)[O-])C2=O)cc1 (configuration not stated) | 0 | 3 | 3 | 0 | 86* | 69*
COc1ccc(C2CC(c3ccccc3)=NN2C(=O)COC(=O)c2cccc(S(=O)(=O)N3CCOCC3)c2)cc1 (configuration not stated) | 0 | -1 | -3 | 0 | 70* | 13
Cc1ccc(-c2nnc(SCC(=O)N/N=C/c3c(C)nn(-c4ccccc4)c3C)n2-c2ccc(C)cc2)cc1 | 1 | -5 | 3 | 0 | 62* | 16
Cc1ccc(OCCNC(=O)c2cncc(Br)c2)cc1C | 0 | -11 | 0 | 1 | 3 | x
COc1ccc2c(c1)OC[C@H]1[C@H]2N2C(=O)CN(C)C(=O)[C@@]2(C)[C@H]1c1ccccc1 | 0 | -2 | -6 | -2 | -7 | x
CC(C)(C)c1ccc(CSc2ccc(S(=O)(=O)N3CCOCC3)cn2)cc1 | 0 | 5 | -1 | 4 | 82* | 74*
Cc1ccccc1-c1nc2sc(C)c(C)c2c(=O)o1 | 0 | 5 | -3 | -2 | 53* | 39
COCCn1c(SCC(=O)N2CC(=O)Nc3ccccc32)nnc1-c1ccoc1C | 0 | -2 | 7 | 0 | -9 | x
CCC1=NN(C(=O)Cc2ccc([N+](=O)[O-])cc2)C(O)(C(C)(C)C)C1 (configuration not stated) | 0 | -2 | -5 | 0 | 4 | x
SMILES | aDG glyco act | ADAM10 inh | ADAM17 inh | GRIN3A LBD mod | FAS TE block | FAS-TE inh conf
Cc1ccc(S(=O)(=O)N2C[C@]3(O)C[C@@H]4C(=O)N(c5ccccc5)C(=O)[C@@H]4C[C@]3(OC(=O)NCc3ccccc3)C2)cc1 | 0 | -13 | -4 | x | -7 | x
NS(=O)(=O)c1ccc(NC(=O)c2cc(Cl)ccc2Cl)cc1 | 0 | 0 | 0 | -1 | -9 | x
O=C(CN1C(=O)c2cccc([N+](=O)[O-])c2C1=O)N1CCc2ccccc2C1 | 0 | 3 | 0 | x | 59* | 65*
CCOC(=O)[C@]12Cc3c(cc(OC)c(OC)c3OC)[C@H]1N(C1CCCCC1)C(=O)c1cc(OC)ccc12 | 0 | -8 | -2 | x | 50* | 38
CC1CCCN(S(=O)(=O)c2ccc(NC(=O)Cc3ccc(S(=O)(=O)N4CCOCC4)s3)cc2)C1 (configuration not stated) | 0 | 13 | 3 | 2 | 61* | 28*
Cc1nc(C(=O)Nc2ccc(Cl)cc2)sc1C1(C)CC(c2cccc([N+](=O)[O-])c2)=NO1 (configuration not stated) | 1 | 2 | 1 | -5 | 30 | x
COc1ccc(-c2cnnn2-c2ccc(NC(=O)c3ccc(S(=O)(=O)N4CCCCC4)cc3)cc2)cc1 | 1 | 16 | 5 | 0 | 58* | -1
Cc1ccc(N2C(=O)[C@@H]3[C@H](C2=O)C2c4ccccc4C=NN2[C@@H]3C(=O)c2ccc(Cl)cc2)cc1 (some centres not stated) | 0 | 0 | 4 | 1 | 82* | 0
Nc1nc(-c2ccccc2)c(N=Nc2cccc3ccccc23)s1 | -1 | 10 | 5 | 6 | 44 | x
COc1ccc(OC)c(/C=C2\SC(=S)N(Cc3cccnc3)C2=O)c1 | 0 | -7 | -7 | -5 | -14 | x
CCOC(=O)c1cc(CC)sc1NC(=O)c1cc([N+](=O)[O-])ccc1N1CCOCC1 | 0 | 4 | -2 | -8 | 61* | 21
CCCCCCN1C[C@@H](n2cc(-c3ccc(F)cc3)nn2)[C@H](O)C[C@@H]1c1ccc(OC)cc1 | 0 | 6 | 0 | x | 21 | x
COc1ccc(NC(=O)c2nc[nH]c2C(=O)N[C@H](C)c2ccccc2)cc1 | 0 | 14 | 6 | -16 | 56* | 50*
O=C(Nc1ccc(S(=O)(=O)N2CCOCC2)cc1)c1cc([N+](=O)[O-])ccc1Cl | 0 | 1 | -3 | 3 | 65* | 42
